The supplement of paper PMC10849652
Of roughly 8,800 targets only a part is listed; those with a hit were picked by preference. About 0.5% of all pairs of compound and target were hits.

Columns and labels:
Test in all cases: log2 fold change, soluble protein after heating vs DMSO (PISA); higher = thermal stabilisation; K562 lysate, 10 uM; active = over 0.2 and 3.5 SD of the protein, either way, in both replicates (recomputed)
erlotinib = compound: C#Cc1cccc(Nc2ncnc3cc(OCCOC)c(OCCOC)cc23)c1 [erlotinib]
Method in brief: (§1)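 Thermal stability, expressed as log-two fold change relative to solvent controls, is given from duplicates. Crude K562 extract in PBS pH 7.4 with 1 mM MgCl2, at 1 mg/mL protein, was treated with 10 μM compound for 30 min and heated in aliquots for 3 min across 48°C-58°C. After pooling, adjustment to 0.5% NP-40 at 4°C and centrifugation at 21,000xg for 90 min, supernatant protein was measured by TMTpro 16plex LC-MS/MS with channel sums equalised.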

[1] = compound: C/C(=N\NC(=O)C1=CC(=CC=C1)S(=O)(=O)N2CCOCC2)/C3=C(C=CC(=C3)Cl)O
Method in brief: as §1

[2] = compound: C1=CC(=CC=C1C2=NC3=C(N2)C=C(C=C3)C(=O)N)OC4=CC=C(C=C4)Cl
Method in brief: as §1

[3] = compound: C1=CC2=C(C=CC(=C2)/C=C\3/C(=O)NC(=NCC4=CC=CS4)S3)N=C1
Method in brief: as §1

[4] = compound: C1=CC2=NC=CN=C2C=C1/C=C/3\C(=O)NC(=O)S3
Method in brief: as §1

[5] = compound: C1=CC=C(C=C1)C2=NC(=C(N2)C3=CC=NC=C3)C4=CC(=C(C=C4)Cl)O
Method in brief: as §1

[6] = compound: C1=CC=C2C(=C1)C3=NNC4=CC=CC(=C43)C2=O
Method in brief: as §1

[7] = compound: C1CCN(C1)C(=O)NC2=CC=CC(=C2)NC3=NC=C(C(=N3)NCCC4=CN=CN4)Br
Method in brief: as §1

[8] = compound: C1CN(CCC1(CC2=CC=C(C=C2)Cl)N)C3=NC=NC4=C3C=CN4
Method in brief: as §1

IRAK-1-4 Inhibitor I = compound: C1COCCN1CCN2C3=CC=CC=C3N=C2NC(=O)C4=CC(=CC=C4)[N+](=O)[O-] [IRAK-1-4 Inhibitor I]
Method in brief: as §1

ibrutinib = compound: C=CC(=O)N1CCC[C@@H](n2nc(-c3ccc(Oc4ccccc4)cc3)c3c(N)ncnc32)C1 [ibrutinib]
Method in brief: as §1

[9] = compound: CC(=O)c1cnc2ccc(-c3cc(Cl)c(O)c(Cl)c3)nc2c1N[C@H]1CC[C@H](CN(C)C)CC1
Method in brief: as §1

ralimetinib = compound: CC(C)(C)Cn1c(N)nc2ccc(-c3[nH]c(C(C)(C)C)nc3-c3ccc(F)cc3)nc21 [ralimetinib]
Method in brief: as §1

[10] = compound: CC(C)(O)CC(=O)NCCn1ccc2ncnc(Nc3ccc(Oc4cccc(C(F)(F)F)c4)c(Cl)c3)c21
Method in brief: as §1

[11] = compound: CC(C)C1=C2N=C(C=C(N2N=C1)NCC3=CC=CC=C3)NCCCCCCN
Method in brief: as §1

[12] = compound: CC1=C(C(CC(=O)N1)C2=CC=C(C=C2)C(F)(F)F)C(=O)NC3=C(C=C4C(=C3)C=NN4)F
Method in brief: as §1

[13] = compound: CC1=C(C2=C(C=C1)C(=O)C3=CC=CC=C3N2CCCN)C
Method in brief: as §1

[14] = compound: CC1=C(C=C(C=C1)NC(=O)C2=CC(=CC=C2)C(C)(C)C#N)NC3=CC4=C(C=C3)N=CN(C4=O)C
Method in brief: as §1

[15] = compound: CC1=C(C=C(C=C1)NC(=O)C2=CC(=CC=C2)N(C)C)NC(=O)C3=CC=C(C=C3)O
Method in brief: as §1

[16] = compound: CC1=CC=C(C=C1)SC2=C3C=C(SC3=CN=C2)C(=O)N
Method in brief: as §1

Measured: log2 fold change

TYMS (UniProt P04818)
inactive: erlotinib 0.016 | [1] 0.041 | [2] 0.011 | [3] -0.032 | [4] 0.032 | [5] -0.026 | [6] 0.019 | [7] 0.035 | [8] -0.004 | IRAK-1-4 Inhibitor I -0.008 | ibrutinib -0.041 | [9] -0.017 | ralimetinib 0.014 | [10] 0.029 | [11] 0.01 | [12] 0.001 | [13] 0.043 | [14] -0.005 | [15] -0.001 | [16] -0.022

TRIM33 (UniProt H0Y612)
inactive: erlotinib -0.006 | [1] -0.002 | [2] 0.05 | [3] -0.126 | [4] -0.071 | [5] -0.01 | [6] -0.009 | [7] -0.065 | [8] -0.023 | IRAK-1-4 Inhibitor I 0.176 | ibrutinib 0.016 | [9] -0.003 | ralimetinib 0.135 | [10] -0.084 | [11] 0.068 | [12] -0.099 | [13] -0.004 | [14] -0.031 | [15] -0.009 | [16] -0.012

TTF2 (UniProt Q9UNY4)
UniProt Q9UNY4, sequence (Q9UNY4 whole entry, looked up): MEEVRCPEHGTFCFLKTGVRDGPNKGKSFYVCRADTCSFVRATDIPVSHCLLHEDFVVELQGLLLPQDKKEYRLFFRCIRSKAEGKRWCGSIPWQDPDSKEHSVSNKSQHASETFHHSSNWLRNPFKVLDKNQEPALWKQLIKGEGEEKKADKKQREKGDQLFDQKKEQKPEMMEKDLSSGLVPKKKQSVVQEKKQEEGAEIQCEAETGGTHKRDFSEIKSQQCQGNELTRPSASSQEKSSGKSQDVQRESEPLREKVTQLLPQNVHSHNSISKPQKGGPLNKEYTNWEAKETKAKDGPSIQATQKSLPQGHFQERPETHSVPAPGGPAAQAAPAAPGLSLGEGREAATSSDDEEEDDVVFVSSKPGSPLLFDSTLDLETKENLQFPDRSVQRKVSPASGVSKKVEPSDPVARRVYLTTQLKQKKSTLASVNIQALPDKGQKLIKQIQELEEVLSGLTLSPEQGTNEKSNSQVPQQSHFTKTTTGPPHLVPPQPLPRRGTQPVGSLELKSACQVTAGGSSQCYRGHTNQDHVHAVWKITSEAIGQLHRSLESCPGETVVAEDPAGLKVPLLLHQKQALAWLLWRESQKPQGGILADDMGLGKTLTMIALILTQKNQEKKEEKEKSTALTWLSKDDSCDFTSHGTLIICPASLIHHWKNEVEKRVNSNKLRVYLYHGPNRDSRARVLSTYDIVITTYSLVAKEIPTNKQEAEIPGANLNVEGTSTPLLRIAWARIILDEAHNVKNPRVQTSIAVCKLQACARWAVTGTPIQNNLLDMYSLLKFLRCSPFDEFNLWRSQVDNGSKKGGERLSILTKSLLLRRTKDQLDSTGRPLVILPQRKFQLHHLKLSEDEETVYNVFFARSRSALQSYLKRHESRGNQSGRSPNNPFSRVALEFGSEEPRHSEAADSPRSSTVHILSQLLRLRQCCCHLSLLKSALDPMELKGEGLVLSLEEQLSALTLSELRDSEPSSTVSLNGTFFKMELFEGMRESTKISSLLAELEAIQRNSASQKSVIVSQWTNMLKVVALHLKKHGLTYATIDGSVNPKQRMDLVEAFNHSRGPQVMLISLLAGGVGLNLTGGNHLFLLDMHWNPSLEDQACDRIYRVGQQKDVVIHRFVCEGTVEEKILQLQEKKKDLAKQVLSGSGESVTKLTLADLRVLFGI
inactive: erlotinib 0.043 | [1] -0.003 | [2] 0.063 | [3] -0.001 | [4] -0.026 | [5] 0.042 | [6] -0.046 | [7] 0.039 | [8] 0.032 | IRAK-1-4 Inhibitor I -0.006 | ibrutinib 0.003 | [9] -0.121 | ralimetinib 0.035 | [10] -0.006 | [11] -0.02 | [12] 0.037 | [13] -0.084 | [14] -0.058 | [15] -0.018 | [16] -0.115

TUBB4B (UniProt P68371)
UniProt P68371, sequence (P68371 whole entry, looked up): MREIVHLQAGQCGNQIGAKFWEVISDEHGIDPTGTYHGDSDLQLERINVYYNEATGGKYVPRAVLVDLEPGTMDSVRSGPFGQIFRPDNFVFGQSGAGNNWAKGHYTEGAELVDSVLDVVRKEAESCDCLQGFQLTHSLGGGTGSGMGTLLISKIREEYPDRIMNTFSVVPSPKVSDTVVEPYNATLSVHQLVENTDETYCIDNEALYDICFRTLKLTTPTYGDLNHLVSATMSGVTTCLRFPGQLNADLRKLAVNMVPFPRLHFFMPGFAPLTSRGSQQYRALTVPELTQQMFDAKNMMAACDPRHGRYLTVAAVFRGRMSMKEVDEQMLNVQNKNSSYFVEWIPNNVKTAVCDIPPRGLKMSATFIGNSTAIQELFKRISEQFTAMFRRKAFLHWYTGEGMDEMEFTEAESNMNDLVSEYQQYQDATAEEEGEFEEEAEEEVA
inactive: erlotinib 0.008 | [1] -0.059 | [2] 0.019 | [3] -0.018 | [4] 0.005 | [5] -0.024 | [6] -0.011 | [7] 0.019 | [8] 0.03 | IRAK-1-4 Inhibitor I 0.04 | ibrutinib -0.012 | [9] 0.029 | ralimetinib 0.026 | [10] 0.029 | [11] 0.02 | [12] 0.011 | [13] 0.022 | [14] -0.05 | [15] 0.035 | [16] 0.018

TK1 (UniProt P04183)
UniProt P04183, sequence (P04183 whole entry, looked up): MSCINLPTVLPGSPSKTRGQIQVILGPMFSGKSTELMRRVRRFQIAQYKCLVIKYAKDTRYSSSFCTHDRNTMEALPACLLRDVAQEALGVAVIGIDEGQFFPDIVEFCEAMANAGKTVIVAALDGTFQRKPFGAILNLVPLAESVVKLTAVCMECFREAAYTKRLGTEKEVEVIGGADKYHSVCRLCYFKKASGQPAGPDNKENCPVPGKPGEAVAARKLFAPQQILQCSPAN
inactive: erlotinib 0.003 | [1] -0.112 | [2] 0.036 | [3] -0.001 | [4] 0.028 | [5] -0.003 | [6] 0.021 | [7] 0.013 | [8] 0.017 | IRAK-1-4 Inhibitor I 0.008 | ibrutinib 0.004 | [9] -0.004 | ralimetinib 0.023 | [10] -0.022 | [11] -0.029 | [12] 0 | [13] 0.006 | [14] 0.046 | [15] -0.014 | [16] -0.006

TOE1 (UniProt Q96GM8)
inactive: erlotinib -0.035 | [1] -0.064 | [2] 0.006 | [3] 0.036 | [4] 0.054 | [5] -0.021 | [6] -0.024 | [7] 0 | [8] -0.035 | IRAK-1-4 Inhibitor I -0.021 | ibrutinib 0.011 | [9] -0.001 | ralimetinib 0.007 | [10] 0.003 | [11] 0.008 | [12] -0.061 | [13] -0.023 | [14] -0.02 | [15] 0.014 | [16] 0.011

TLK2 isoform 2 (UniProt Q86UE8)
inactive: erlotinib -0.071 | [1] -0.076 | [2] 0.054 | [3] -0.006 | [4] 0.014 | [5] 0.001 | [6] 0.171 | [7] -0.012 | [8] 0.021 | IRAK-1-4 Inhibitor I -0.058 | ibrutinib -0.021 | [9] 0.104 | ralimetinib 0.035 | [10] -0.018 | [11] 0.007 | [12] -0.009 | [13] 0.051 | [14] 0 | [15] 0.025 | [16] -0.055

TUBB3 (UniProt Q13509)
UniProt Q13509, sequence (Q13509 whole entry, looked up): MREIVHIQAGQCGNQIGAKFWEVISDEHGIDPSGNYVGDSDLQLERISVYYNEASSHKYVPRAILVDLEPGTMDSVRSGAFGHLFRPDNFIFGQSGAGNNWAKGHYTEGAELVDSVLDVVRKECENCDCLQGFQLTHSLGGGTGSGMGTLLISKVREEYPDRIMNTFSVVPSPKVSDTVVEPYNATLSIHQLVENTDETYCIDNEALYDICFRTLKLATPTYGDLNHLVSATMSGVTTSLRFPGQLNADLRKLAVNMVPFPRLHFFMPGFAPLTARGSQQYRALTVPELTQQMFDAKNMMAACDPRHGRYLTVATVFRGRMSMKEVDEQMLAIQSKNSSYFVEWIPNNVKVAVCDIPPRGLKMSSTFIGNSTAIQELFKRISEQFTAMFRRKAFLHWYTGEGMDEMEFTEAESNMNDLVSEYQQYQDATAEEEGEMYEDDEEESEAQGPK
inactive: erlotinib 0.025 | [1] -0.089 | [2] 0.016 | [3] -0.004 | [4] 0.001 | [5] -0.019 | [6] -0.025 | [7] 0.018 | [8] 0.03 | IRAK-1-4 Inhibitor I 0.006 | ibrutinib 0.003 | [9] 0.009 | ralimetinib 0.022 | [10] -0.019 | [11] 0.025 | [12] 0.013 | [13] 0.005 | [14] -0.007 | [15] 0.015 | [16] 0.019

TELO2 (UniProt Q9Y4R8)
UniProt Q9Y4R8, sequence (Q9Y4R8 whole entry, looked up): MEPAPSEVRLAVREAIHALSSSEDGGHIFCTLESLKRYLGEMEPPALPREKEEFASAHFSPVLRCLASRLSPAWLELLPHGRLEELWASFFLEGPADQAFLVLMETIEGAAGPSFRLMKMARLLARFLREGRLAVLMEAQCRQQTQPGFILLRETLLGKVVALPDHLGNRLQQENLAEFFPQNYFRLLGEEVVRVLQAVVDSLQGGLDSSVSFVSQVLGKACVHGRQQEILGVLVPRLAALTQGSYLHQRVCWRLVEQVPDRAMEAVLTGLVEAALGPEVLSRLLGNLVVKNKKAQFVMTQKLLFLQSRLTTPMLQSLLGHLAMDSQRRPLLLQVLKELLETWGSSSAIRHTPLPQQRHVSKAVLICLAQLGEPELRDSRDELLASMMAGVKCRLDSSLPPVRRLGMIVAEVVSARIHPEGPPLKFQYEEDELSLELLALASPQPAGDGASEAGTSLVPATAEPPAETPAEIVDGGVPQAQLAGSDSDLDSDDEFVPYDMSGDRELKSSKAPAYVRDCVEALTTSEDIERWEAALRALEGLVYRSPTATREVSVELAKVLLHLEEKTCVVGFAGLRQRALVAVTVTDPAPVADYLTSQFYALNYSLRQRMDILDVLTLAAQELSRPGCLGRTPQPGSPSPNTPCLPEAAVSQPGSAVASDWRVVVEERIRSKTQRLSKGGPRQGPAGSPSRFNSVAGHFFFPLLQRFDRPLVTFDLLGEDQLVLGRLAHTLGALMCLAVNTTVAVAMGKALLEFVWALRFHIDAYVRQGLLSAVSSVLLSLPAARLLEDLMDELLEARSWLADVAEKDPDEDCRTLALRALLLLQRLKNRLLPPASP
inactive: erlotinib 0.023 | [1] 0.006 | [2] -0.035 | [3] 0.025 | [4] 0.048 | [5] 0 | [6] 0.011 | [7] -0.031 | [8] 0.002 | IRAK-1-4 Inhibitor I 0.009 | ibrutinib -0.023 | [9] 0 | ralimetinib 0.019 | [10] -0.052 | [11] 0.002 | [12] 0.029 | [13] -0.015 | [14] 0.006 | [15] 0.014 | [16] 0.017

TERF2IP (UniProt Q9NYB0)
inactive: erlotinib -0.003 | [1] 0.025 | [2] 0.03 | [3] -0.054 | [4] -0.023 | [5] -0.001 | [6] 0.005 | [7] 0.019 | [8] 0.029 | IRAK-1-4 Inhibitor I 0.009 | ibrutinib 0.02 | [9] -0.012 | ralimetinib 0.025 | [10] -0.049 | [11] -0.047 | [12] 0.004 | [13] -0.004 | [14] -0.008 | [15] -0.005 | [16] 0.003

UBR5 (UniProt O95071)
inactive: erlotinib 0.005 | [1] -0.029 | [2] -0.024 | [3] -0.002 | [4] -0.012 | [5] -0.013 | [6] -0.033 | [7] -0.001 | [8] 0.007 | IRAK-1-4 Inhibitor I 0.001 | ibrutinib -0.001 | [9] -0.005 | ralimetinib 0.01 | [10] -0.028 | [11] -0.005 | [12] 0.004 | [13] -0.011 | [14] 0.013 | [15] 0.016 | [16] 0.018

THOC5 (UniProt Q13769)
UniProt Q13769, sequence (Q13769 whole entry, looked up): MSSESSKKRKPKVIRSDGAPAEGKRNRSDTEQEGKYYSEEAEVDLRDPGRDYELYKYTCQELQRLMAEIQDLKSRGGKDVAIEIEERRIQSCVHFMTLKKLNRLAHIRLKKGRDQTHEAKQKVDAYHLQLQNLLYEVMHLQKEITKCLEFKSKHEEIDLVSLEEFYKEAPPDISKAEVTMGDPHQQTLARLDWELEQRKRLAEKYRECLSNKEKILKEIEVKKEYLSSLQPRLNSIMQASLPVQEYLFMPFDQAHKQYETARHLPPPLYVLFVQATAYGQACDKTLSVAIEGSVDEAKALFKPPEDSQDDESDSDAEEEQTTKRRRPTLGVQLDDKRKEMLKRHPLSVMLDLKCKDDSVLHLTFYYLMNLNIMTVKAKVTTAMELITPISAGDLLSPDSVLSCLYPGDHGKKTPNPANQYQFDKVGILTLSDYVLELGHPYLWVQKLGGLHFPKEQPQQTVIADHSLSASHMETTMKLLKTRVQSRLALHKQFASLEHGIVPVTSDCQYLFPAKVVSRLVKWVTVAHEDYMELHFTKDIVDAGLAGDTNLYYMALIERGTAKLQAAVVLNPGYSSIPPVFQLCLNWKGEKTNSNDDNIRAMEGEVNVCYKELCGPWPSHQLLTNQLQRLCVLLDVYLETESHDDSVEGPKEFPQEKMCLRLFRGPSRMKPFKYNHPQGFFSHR
inactive: erlotinib 0.013 | [1] -0.105 | [2] 0.036 | [3] -0.035 | [4] 0.008 | [5] -0.001 | [6] -0.016 | [7] 0.005 | [8] 0.001 | IRAK-1-4 Inhibitor I -0.012 | ibrutinib 0.023 | [9] 0.004 | ralimetinib 0.015 | [10] -0.011 | [11] 0.008 | [12] -0.011 | [13] -0.002 | [14] 0.004 | [15] 0.018 | [16] -0.001

TYW3 (UniProt Q6IPR3)
UniProt Q6IPR3, sequence (Q6IPR3 whole entry, looked up): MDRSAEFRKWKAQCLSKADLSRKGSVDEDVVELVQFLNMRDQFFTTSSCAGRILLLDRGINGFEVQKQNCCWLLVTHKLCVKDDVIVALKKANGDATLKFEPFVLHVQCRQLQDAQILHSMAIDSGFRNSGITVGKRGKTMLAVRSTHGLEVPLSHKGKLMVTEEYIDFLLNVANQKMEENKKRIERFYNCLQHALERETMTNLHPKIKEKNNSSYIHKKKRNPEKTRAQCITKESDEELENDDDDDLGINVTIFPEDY
inactive: erlotinib -0.002 | [1] 0.003 | [2] 0.063 | [3] -0.032 | [4] -0.008 | [5] 0.002 | [6] -0.07 | [7] -0.054 | [8] 0.014 | IRAK-1-4 Inhibitor I 0.018 | ibrutinib -0.052 | [9] -0.054 | ralimetinib -0.016 | [10] -0.081 | [11] 0.043 | [12] -0.015 | [13] -0.021 | [14] 0.025 | [15] 0.01 | [16] -0.004

TRMT12 (UniProt Q53H54)
UniProt Q53H54, sequence (Q53H54 whole entry, looked up): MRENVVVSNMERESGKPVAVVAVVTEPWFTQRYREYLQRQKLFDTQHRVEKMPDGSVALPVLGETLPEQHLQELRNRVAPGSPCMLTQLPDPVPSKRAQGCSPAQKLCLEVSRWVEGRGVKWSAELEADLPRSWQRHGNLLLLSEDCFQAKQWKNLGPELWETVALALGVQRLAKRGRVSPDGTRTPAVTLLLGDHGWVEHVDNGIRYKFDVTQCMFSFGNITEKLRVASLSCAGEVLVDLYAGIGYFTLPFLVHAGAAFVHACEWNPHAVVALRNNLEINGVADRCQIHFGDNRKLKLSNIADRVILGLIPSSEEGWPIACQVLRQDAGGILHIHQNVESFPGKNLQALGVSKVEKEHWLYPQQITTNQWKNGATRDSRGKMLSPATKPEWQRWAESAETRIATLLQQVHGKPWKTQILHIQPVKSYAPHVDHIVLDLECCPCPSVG
inactive: erlotinib 0.065 | [1] 0.01 | [2] 0.018 | [3] 0.058 | [4] -0.044 | [5] 0.106 | [6] -0.047 | [7] -0.064 | [8] 0.07 | IRAK-1-4 Inhibitor I -0.03 | ibrutinib -0.083 | [9] -0.009 | ralimetinib 0.094 | [10] 0.063 | [11] -0.018 | [12] -0.081 | [13] -0.048 | [14] 0.036 | [15] 0.033 | [16] -0.031

TMPO (UniProt P42167)
inactive: erlotinib -0.016 | [1] 0.021 | [2] -0.021 | [3] -0.027 | [4] 0.014 | [5] -0.029 | [6] -0.073 | [7] -0.019 | [8] -0.032 | IRAK-1-4 Inhibitor I -0.002 | ibrutinib -0.003 | [9] 0.009 | ralimetinib 0.018 | [10] -0.001 | [11] -0.044 | [12] 0.006 | [13] 0.005 | [14] -0.043 | [15] -0.006 | [16] -0.064

UBXN6 (UniProt Q9BZV1)
UniProt Q9BZV1, sequence (Q9BZV1 whole entry, looked up): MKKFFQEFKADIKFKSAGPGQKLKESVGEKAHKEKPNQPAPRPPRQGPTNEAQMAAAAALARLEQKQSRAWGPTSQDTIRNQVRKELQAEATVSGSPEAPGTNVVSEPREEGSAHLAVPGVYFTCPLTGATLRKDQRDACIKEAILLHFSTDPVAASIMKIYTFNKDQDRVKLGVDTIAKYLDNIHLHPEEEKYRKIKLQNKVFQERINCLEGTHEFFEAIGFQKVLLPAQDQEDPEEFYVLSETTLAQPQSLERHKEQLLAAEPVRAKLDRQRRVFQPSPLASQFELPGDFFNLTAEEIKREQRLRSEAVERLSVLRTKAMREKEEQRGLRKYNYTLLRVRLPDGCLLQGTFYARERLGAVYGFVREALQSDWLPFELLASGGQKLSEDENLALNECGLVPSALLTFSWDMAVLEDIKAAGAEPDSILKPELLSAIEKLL
inactive: erlotinib -0.02 | [1] 0.001 | [2] 0.001 | [3] -0.024 | [4] 0.006 | [5] 0.036 | [6] -0.073 | [7] 0 | [8] -0.005 | IRAK-1-4 Inhibitor I -0.007 | ibrutinib 0.046 | [9] 0.174 | ralimetinib 0.037 | [10] -0.012 | [11] 0.019 | [12] 0.121 | [13] -0.059 | [14] -0.038 | [15] 0.031 | [16] 0.041
